# Source: PubChem
# An excerpt weighted towards active compounds, which were near 12% of everything screened.
# PLK1 PBD block: inhibitors of human PLK1 polo-box domain binding | AID 720504 | Potency, µM, for inactives: max response, negative = inhibition, hits mostly inhibitors | actives 2.8% (n = 360,000) | Plk1 PBD binding of FITC phosphopeptide, fluorescence polarization | P53350; also: series mostly up to about 57 µM; nearly all actives have a fitted effect of over 65% in size
# RORg inh: blocks mouse ROR gamma transcriptional activity; actives 5.4% (n = 310,000); P51450; Potency, µM (series often up to 53.6 µM), inactives show at the top dose activity change, negative = inhibition, most hits filed as inhibitors; Drosophila S2 Gal4-RORgamma UAS-luciferase reporter, 20 h; also: nearly all actives have a fitted effect of over 60% in size
# Target sequence (P51450 whole entry, looked up, the tested form may be a part): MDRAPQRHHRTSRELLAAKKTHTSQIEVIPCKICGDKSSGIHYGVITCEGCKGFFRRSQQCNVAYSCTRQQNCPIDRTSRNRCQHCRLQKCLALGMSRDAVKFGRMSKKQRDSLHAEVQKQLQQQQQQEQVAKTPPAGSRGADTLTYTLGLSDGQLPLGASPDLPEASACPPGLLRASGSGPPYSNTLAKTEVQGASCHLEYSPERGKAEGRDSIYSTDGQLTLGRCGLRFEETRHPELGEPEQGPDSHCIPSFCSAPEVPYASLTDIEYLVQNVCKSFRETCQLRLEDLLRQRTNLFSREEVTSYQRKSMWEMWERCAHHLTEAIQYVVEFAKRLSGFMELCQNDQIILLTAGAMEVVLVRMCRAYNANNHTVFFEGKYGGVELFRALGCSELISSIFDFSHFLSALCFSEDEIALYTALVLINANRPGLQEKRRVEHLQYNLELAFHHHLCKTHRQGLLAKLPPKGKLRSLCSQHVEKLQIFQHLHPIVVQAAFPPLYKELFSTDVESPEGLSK
#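 Stably transfected Drosophila Schneider cells are the test system, with ROR gamma fused to Gal4 and luciferase under UAS control; luminescence is read after 20 hr of 700 uM copper sulfate induction at ambient temperature.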
# ALDH1A1 inh: ALDH1A1 (human) enzyme inhibition; Purified ALDH1A1, NADH fluorescence, propionaldehyde substrate; AID 1030; Potency, µM (titrated, usually from 75.3 µM), for the others: top-dose activity, negative = inhibition, most hits filed as inhibitors; actives 7.3% (n = 220,000); P00352; active = well fitted inhibition curve with a large enough effect, not every such curve was filed as active; inconclusive = small, poorly fitted or top-dose-only effect, or another doubt; inactive = no such curve, though single readings can be large or run the other way;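 also: plate controls were no enzyme wells and a reference inhibitor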
# Sfp inh: inhibitors of Bacillus subtilis Sfp phosphopantetheinyl transferase | Biochemical Sfp PPTase activity, qHTS | Potency, µM, inactives show largest response in the series, negative = inhibition, hits mostly inhibitors | Q9F4F7 | AID 1490 | actives 3.5% (n = 310,000);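 also: the enzyme is Sfp with the accession as filed and its product quenches rhodamine fluorescence; 0% = enzyme reaction without inhibitor and -100% = no enzyme wells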
#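 Reaction rates are the 30-min fluorescence difference (ex 525, em 598 nm) in wells containing 15 nM Sfp, 5 uM rhodamine-CoA and 12.5 uM BHQ-2-YbbR at pH 7.6 with 10 mM MgCl2.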
# VP16 counter: Gal4-VP16 reporter inhibition counter-screen | Drosophila S2 Gal4-VP16 UAS-luciferase, luminescence, 20 h | Potency, µM (highest dose often 53.6 µM), for the others: at the highest dose activity, negative = inhibition, actives largely listed as inhibitors | actives 3.5% (n = 310,000) | AID 2546;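 also: Gal4-VP16 expression switched on by copper sulfate through the metallothionein promoter; nearly all actives have a fitted effect of over 50% in size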
# * hit, by the source's call; ? = inconclusive; . = not tested or not shown; [ ] = another dose, or the depositor's remark. Unless noted, calls follow the shape of the dose curve; as a rule, active = well fitted curve in the direction sought with a large enough effect; inconclusive = small, poorly fitted or top-dose-only effect, or another doubt; inactive = no such curve, though single readings can be large; an effect the other way counts as inactive or inconclusive. Unless noted, % is scaled to controls: 0 for no effect and ±100 for the full control effect; potency is read from the fitted curve at half-maximal effect.
SMILES,PLK1 PBD block,RORg inh,ALDH1A1 inh,Sfp inh,VP16 counter
Cc1noc(C)c1-c1ccc2ncnc(NCc3ccc(C(F)(F)F)o3)c2c1,.,?,.,3%,15%
NC(=O)CC(NC(=S)NCc1ccccc1)C(=O)O (configuration not stated),21µM*,?,?,?,?
C=CCn1c(SCc2ccc(C(=O)O)cc2)nc2sc(C)c(C)c2c1=O,?,4µM*,.,-3%,7.1µM*
O=C(c1ccc2c(c1)OCCO2)N1CCCC(CNS(=O)(=O)c2cccs2)C1 (configuration not stated),-5%,5%,2.2µM*,-12%,2%
C(=C\c1ccccc1)/C=N/Nc1nncc(-c2ccccc2)n1,.,2.2µM*,12%,8%,3.2µM*
COc1cccc(CNCc2ccco2)c1O,5%,-24%,.,?,-11%
CCOc1ccc(/C=N/NC(=O)c2csc(C)c2C)c(OCC)c1,4%,13µM*,-4%,11%,-9%
COc1ccc(CCNC(=O)CSc2ccccn2)cc1OC,-4%,0%,-6%,-30%,-2%[10 µM]
COC(=O)[C@]12CCCCC=C1N(CCc1ccc(OC)c(OC)c1)C(=O)[C@H](CC(=O)N1CCC(c3ccccc3)CC1)C2,0%,.,.,.,.
CC(C)N(C)NC(=S)Nc1ccccc1,1%,-42%[10 µM],1%,4%,?
CCOC(=O)Cc1csc(NC(=S)NC(=O)c2ccc(F)cc2)n1,-9%,11µM*,?,-72%,?
CCOc1ccc2nc(NC(=O)Cc3cccs3)sc2c1,30µM*,?,-1%,1%,?
CCOC(=O)C1(C)CCN1C(=O)c1ccc(F)c(Cl)c1 (configuration not stated),-2%,.,.,.,.
O=C1NCCC/C1=N/Nc1ccc(F)cc1,-9%,29%,13µM*,12%,0%
CC(C)=CC(=O)Nc1ccc(S(=O)(=O)Nc2onc(C)c2C)cc1,-7%,-22%,.,-1%,-8%
O=C(c1nc(-c2ccccc2)n(-c2ccccc2)n1)N1CCCCCC1,0%,-13%,8.9µM*,6%,-2%
Fc1ccccc1NC(=S)Nc1cccc2cnccc12,30µM*,0%,18µM*,22µM*,-4%
CCOc1cc(/C=C2/NC(=S)NC2=O)ccc1OCc1ccc([N+](=O)[O-])cc1,-9%,-35%,2%,-19%,-16%
c1ccc(CCCNc2ncnc3nc[nH]c23)cc1,2%,2%,-3%,-19%,2%
CCN(CCCn1c(=S)[nH]c2ncccc2c1=O)c1ccccc1,-7%,1.4µM*,6%,12%,4µM*
Cc1cccc(C)c1NC(=O)C(CCc1ccccc1)n1c(=O)c(-c2ccccc2)nc2ccccc21 (configuration not stated),-19%,.,.,.,.
O=C(NCCc1ccc(Cl)cc1)C1CCN(S(=O)(=O)c2cccs2)CC1,-5%,-8%,?,10%,4%
CCCNC(=O)NC(=O)CSc1nc2cc(C(=O)OC)ccc2c(=O)n1-c1ccccc1,-5%,-3%,-8%,16%,?
NS(=O)(=O)c1ccc(CCNC(=O)CCS(=O)(=O)c2ccc(Br)cc2)cc1,?,15%,.,4%,-2%
CC1=NNC(=O)C1C(c1ccc(Cl)cc1)C(C#N)C#N (configuration not stated),21µM*,3%,.,-13%,5%
SMILES,PLK1 PBD block,RORg inh,ALDH1A1 inh,Sfp inh,VP16 counter
Cc1cc(Cn2cnc3c2C[C@@H](C(=O)O)N(C(=O)C(c2ccccc2)c2ccccc2)C3)ccc1N(C)C,.,38%,?,?,8%
COc1cc(/C=C2\SC(N)=NC2=O)cc(OC)c1,13µM*,?,.,0%,?
CCOC(=O)c1cnc(SC2CC(=O)N(c3cccc(OC)c3)C2=O)nc1N (configuration not stated),-16%,-14%,-1%,-5%,?
O=C1Nc2ccccc2C(=O)N(Cc2ccccc2)C1C(=O)NC1CC1 (configuration not stated),-15%,.,.,.,.
NNc1nc(-c2ccccc2Cl)nc2sc3c(c12)CCCC3,-20%,?,?,50µM*,?
COCCNC(=O)C(C)OC(=O)C1=Cc2ccccc2OC1 (configuration not stated),-10%,17%,-7%,12%,7%
Cc1c2cc(O)c(=O)cc-2oc2cc(O)c(O)cc12,2.7µM*,?,?,40µM*,?
Cc1cc(C)cc(C(=O)NC(=S)Nc2cccnc2)c1,-2%,10µM*,.,-21%,?
O=C(O)c1cccc(CSc2nnc(-c3ccc(Cl)cc3)o2)c1,-2%,?,.,5%,0.79µM*
COc1ccc(N=NC2=C(O)CC(C)(C)CC2=O)c(OC)c1,11%,-3%,0.28µM*,10%,22%
O=C(O)/C=C\C(=O)Nc1ccc(N2CCN(c3ccc(Cl)cc3)CC2)cc1,-5%,4%,11µM*,-15%,-10%
CN(C)c1ccc(C(=C2C=CC(=[N+](C)C)C=C2)c2c(O)c(S(=O)(=O)[O-])cc3cc(S(=O)(=O)O)ccc23)cc1,.,8.9µM*,.,?,8.9µM*
O=C(CCN1CCN(c2ccccc2)CC1)c1ccc(Cl)cc1,?,?,.,2%,?
Cc1ncc(CO)c(/C=N/NC(=O)c2ccoc2C)c1O,-13%,.,.,.,.
C=CCn1cc(C(=O)NCC2CCCO2)c(=O)c2cc(S(=O)(=O)N3CCCCCC3)ccc21 (configuration not stated),-4%,30%,13µM*,3%,6%
O=C(Cn1c(=O)[nH]c2ccccc2c1=O)N1CCN(c2cccc(Cl)c2)CC1,4%,5%,8%,22%,-4%
COc1ccc(/C=C2\SC(=S)N(CCC(=O)Nc3ccccc3C(=O)O)C2=O)cc1,?,-29%,.,2%,0%
O=C1CCCc2nc(N3CCN(c4ccccc4)CC3)ncc21,30µM*,6%,5%,7%,-8%
O=C(Nc1ccccc1C(=O)O)c1cncc(Br)c1,-4%,21%,14µM*,-11%,-1%
COc1cc(C2Nc3c(F)cccc3C3C=CCC32)cc(Br)c1OC (configuration not stated),-10%,-16%,25µM*,40µM*,1%
Cc1ccc(C2C(C#N)=C(N)Oc3n[nH]c(-c4cccs4)c32)s1 (configuration not stated),?,10µM*,0%,18%,-22%
Cc1ccc(-c2cnc(C(O)c3cc(C)cc(C)c3)[nH]2)cc1 (configuration not stated),3%,.,.,.,.
N/C(=N\OC(=O)c1ccc(Cl)cc1Cl)c1ccc(Cl)cc1,1%,1%,11%,11%,-10%
CN(C)Cc1ccccc1-c1cncnc1NCc1cccs1,.,1%,-8%,17%,0%
CC(C)c1cccc(-c2csc(C(C)(O)c3cccc(F)c3)n2)c1 (configuration not stated),-7%,.,.,.,.
